High-throughput results as filed in PubChem.
This is a sample that favours compounds with a hit; in the whole collection about 0.51% have one here.
Epigenetic reg – regulators of epigenetic silencing causing reporter derepression in mouse cells. murine LDR cells, GFP reporter derepression, 30 h. Potency, µM (highest dose often 53.9 µM), for the others: top-dose GFP activation, usual class: activators. actives 0.2% (n = 280,000). AID 1865; further: % of control where 0% means no effect; nearly all actives have a fitted effect of over 60% in size
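Murine LDR cells carrying a silenced, genomically integrated CMV-driven GFP reporter were exposed to compound for 30 hours at 37 C. After PBS washes, GFP-positive cells (20–120 um objects) were counted by laser-scanning microplate cytometry.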
PINK1 modulator – modulators of PINK1 expression; PINK1 immunofluorescence, high-content cytometry, 24 h; Potency, µM (top dose mostly 76.6 µM), for inactives: at the highest dose activation (PINK1 increase), most hits filed as activators; actives 0.2% (n = 410,000); active means well fitted activation curve with a large enough effect; inconclusive means small, poorly fitted or top-dose-only effect; cell line not stated here; further: % of control where 0% means no effect; nearly all actives have a fitted effect of over 65% in size
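Readout is PINK1 immunofluorescence, quantified alongside mitochondrial, cell and nuclear markers by laser-scanning microplate cytometry. Cells from a stable line were exposed to compound titrations (5 concentrations) for 24 hours, with CCCP controls.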
Vif-A3F inh – Vif-A3F binding inhibition; actives 0.2% (n = 390,000); HeLa A3F-eYFP + Vif (tagged APOBEC3F with the HIV-1 protein that degrades it), YFP fluorescence increase; Potency, µM (top dose mostly 46.1 µM), inactives show at the top dose activity, negative = active; further: % of control where 0% means no effect; nearly all actives have a fitted effect of over 65% in size
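HeLa cells stably expressing A3F-eYFP plus Vif, plated and incubated overnight at 37 deg C, then exposed to compounds overnight at 37 deg C. Blocked degradation read as raised yellow fluorescence (Ex 488/Em 500-530).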
Vif-APOBEC3G blk – blocks the Vif interaction with human APOBEC3G; Q9HC16; HeLa A3G-eYFP + Vif (tagged APOBEC3G with the HIV-1 protein that degrades it), YFP fluorescence, overnight; Potency, µM (highest dose often 46.1 µM), for the others: at the highest dose activity, negative = active, most hits filed as inhibitors; actives 0.076% (n = 410,000); AID 602310; further: on the % scale 0 is the no-effect control and ±100 the full control effect; nearly all actives have a fitted effect of over 60% in size
Target sequence (Q9HC16 whole entry, looked up): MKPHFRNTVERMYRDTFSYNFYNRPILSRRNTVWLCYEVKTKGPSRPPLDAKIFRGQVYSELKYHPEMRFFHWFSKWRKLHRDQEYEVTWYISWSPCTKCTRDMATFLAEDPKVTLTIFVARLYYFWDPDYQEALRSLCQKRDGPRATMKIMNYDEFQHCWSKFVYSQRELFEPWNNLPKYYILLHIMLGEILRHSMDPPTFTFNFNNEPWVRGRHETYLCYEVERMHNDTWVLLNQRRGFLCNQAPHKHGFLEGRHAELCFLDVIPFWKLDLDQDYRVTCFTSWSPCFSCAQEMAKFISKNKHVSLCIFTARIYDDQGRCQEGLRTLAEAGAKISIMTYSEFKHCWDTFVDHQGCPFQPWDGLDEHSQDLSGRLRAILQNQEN
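Read-out is eYFP fluorescence (Ex 488/Em 500-530) from Vif-expressing HeLa A3G-eYFP cells; more signal means A3G escaped Vif-mediated degradation. Cells plated overnight, compound pinned in, incubated overnight at 37 deg C.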
* hit, by the source's call; u = inconclusive; x = not tested or not shown; [ ] = dose if it differs, or a comment. Unless noted, the call rests on the fitted dose curve; in most records, active means well fitted curve in the direction sought with a large enough effect; inconclusive means small, poorly fitted or top-dose-only effect, or another doubt; inactive means no such curve, though single readings can be large; an effect the other way counts as inactive or inconclusive. Potency means the concentration at half of the fitted maximal effect.

SMILES | Epigenetic reg | PINK1 modulator | Vif-A3F inh | Vif-APOBEC3G blk
COc1ccccc1-c1ccnc(-n2ncc(C(=O)NCCc3ccccn3)c2C)n1 | x | 0.1% | x | x
CC1CC1c1ccc(/C=C(\C#N)C(=O)Nc2ccc(Cl)cc2)o1 (stereo unspecified) | 10.6% | 10.1% | -8.1% | 0.9%
N#C/C(=C\c1ccc(-c2cccc(Cl)c2)o1)C(=O)Nc1cccc(C(F)(F)F)c1 | 11.2µM* | 1.0% | u | 1.7%
CCN(CC)c1ccc2cc(-c3nc(-c4cc(OC)c(OC)c(OC)c4)no3)c(=O)oc2c1 | 12.6µM* | 1.7% | u | u
O=C(NCc1nnc2n1CCN(Cc1cc3c(cc1Cl)OCO3)CC2)c1cccc(F)c1 | x | -0.5% | x | x
O=C(O)CCCNc1cc(N2CCN(C(=O)c3ccco3)CC2)c2noc3c2c1C(=O)c1ccccc1-3 | x | u | u | 22.4µM*
CCN(CC)c1ccc(NC2CC(=O)N(CCc3ccc(OC)cc3)C2=O)cc1 (stereo unspecified) | 3.55µM* | 2.24µM* | u | -6.9%
COc1ccc(NC(=O)Cn2c(=O)n(-c3ccccc3)c(=O)c3ccc(C(=O)NCc4ccc5c(c4)OCO5)cc32)cc1 | 24.3% | 0.6% | -7.2% | -11.4%
Cn1nccc1C(=O)NCC1CCC2(CCN(Cc3ccc(-c4ccc(Cl)cc4)o3)CC2)O1 (stereo unspecified) | x | -1.0% | x | x
Cc1ccc(O)c(NC(=O)c2ccc(Br)c(S(=O)(=O)N3CCCCC3)c2)c1 | -2.7% | 39.8µM* | 2.6% | 0.4%
Cn1nnnc1SCc1nc2scc(-c3ccc(Cl)cc3)c2c(=O)[nH]1 | u | 39.8µM* | 22.4µM* | -21.3%
CCOC(=O)N1CCN(c2cc(NCCC(=O)O)c3c4c(onc24)-c2ccccc2C3=O)CC1 | 0.0% | 3.2% | 7.08µM* | u
c1ccc(-c2cn3nc(-c4ccccc4)c(-c4ccccc4)nc3n2)cc1 | -1.1% | -0.7% | u | u
COc1ccccc1N1CCN(c2nc(CNC(=O)c3ccc4c(c3)OCO4)nc3ccccc23)CC1 | x | -0.8% | x | x
COc1cc(OC)c(OC)cc1/C=C1\CC(C)C/C(=C\c2cc(OC)c(OC)cc2OC)C1=O (stereo unspecified) | x | -3.4% | 22.4µM* | u
COc1ccc(-c2c(C#Cc3ccsc3)c3cc(Br)ccc3n2C)cc1 | x | 3.5% | 1.0% | 0.5%
Cc1cccc2sc(NNC(=O)c3ccc(S(=O)(=O)N4CC(C)CC(C)C4)cc3)nc12 (stereo unspecified) | 1.7% | 39.8µM* | -28.4% | -3.1%
CCOc1cc(C(=O)Nc2cc(C)ccn2)cc(OCC)c1OCC | 0.0% | 0.6% | -2.4% | 0.2%
CC(C)(C)c1ccc(C(=O)C[n+]2ccc(Cl)c3ccc(Cl)cc32)cc1 | x | x | x | -29.6%
COC(=O)c1ccccc1-c1cc(C)cc2c1OC(CNC(=O)c1cc(C)on1)C2 (stereo unspecified) | x | -0.4% | x | x
O=c1[nH]c(CN2CCN(c3ccccc3)CC2)nc2scc(-c3ccccc3)c12 | u | 8.8% | 22.4µM* | u
COC(=O)C1=COC(C)C2CN3CCc4c([nH]c5cc(OC)c(OC)cc45)C3CC12 (stereo unspecified) | 0.0% | 6.8% | 8.91µM* | -11.6%
Cc1ccc(CNc2nc3ccc(C)cc3n3cnnc23)cc1 | 1.9% | 5.0% | -17.2% | -3.2%
Cc1ccc(C2C3CN(C(C)C)CC=C3C(C#N)=C(N)C2(C#N)C#N)cc1 (stereo unspecified) | 1.8% | 25.1µM* | u | -25.3%
CC(=O)Nc1ccc(Nc2c3c4c(cccc4n(C)c2=O)C(=O)c2ccccc2-3)cc1 | 3.4% | u | 8.91µM* | -12.3%
SMILES | Epigenetic reg | PINK1 modulator | Vif-A3F inh | Vif-APOBEC3G blk
CC(C)(C)n1ncc2c(=O)n(Cc3cccc(OC(F)F)c3)cnc21 | x | x | x | 1.9%
N#Cc1c(NC(=O)/C=C/C(=O)O)sc2c1CCN(Cc1ccccc1)C2 | x | 7.2% | 25.1µM* | u
CCN(CC)c1ccc2cc(-c3nc(-c4cccs4)no3)c(=O)oc2c1 | 7.08µM* | 23.7% | -923.8% | u
COc1cccc(CNc2nc3ccc(C)cc3n3cnnc23)c1 | u | 39.8µM* | -16.7% | 0.9%
CN(C)c1ncc2nc(-c3ccc(F)cc3)c(=O)n(-c3ccccc3)c2n1 | x | 14.2% | x | x
COC(=O)c1scc(S(=O)(=O)C(C)C)c1N/N=C(\C#N)C(=O)c1ccc(Cl)cc1 | -0.3% | 39.8µM* | 15.6% | -0.1%
CCOc1cc(/C=C/C(=O)c2ccc(OC)c(CN3CCOCC3)c2)cc(Br)c1O | x | 0.5% | 25.1µM* | u
O=[N+]([O-])c1ccc(NC(=S)NCCc2ccccc2)cc1 | -0.9% | u | -1.7% | -2.1%
CCCOc1cccc(C(=O)Nc2cccc(NC(=O)c3ccc(Cl)cc3Cl)c2)c1 | 0.0% | 0.7% | -5.3% | 1.0%
c1ccc2c(N3CCCCC3)nc(N3CCCCC3)nc2c1 | 4.3% | u | 3.4% | 0.2%
COc1ccc(NC(=O)c2cc(C(C)C)on2)cc1OC | -1.1% | 5.0%[38.3 µM] | -8.5% | 1.2%
COc1ccccc1CNC(=O)c1cnn(-c2nccc(-c3cccs3)n2)c1C | x | 2.7% | x | x
Cc1ccn2c(NC3CCCCC3)c(-c3cccc(SC4CCCCC4)c3)nc2c1 | x | 20µM* | -28.3% | -6.9%
C(=C\c1ccnc2ccccc12)/c1ccc2ccccc2n1 | x | x | x | -27.5%
COc1ccc(Oc2nc3c(C)cccn3c(=O)c2/C=C(\C#N)c2nc3ccccc3[nH]2)cc1 | 3.98µM* | u | x | x
COc1ccc(-n2c(=O)c(-c3cccs3)nc3cnc(Nc4ccccc4)nc32)cc1 | x | 4.47µM* | x | x
Cc1cc(OCC(=O)Nc2nnc(C3CC3)s2)ccc1Cl | x | 3.0% | -1.0% | 2.82µM*
CC(=O)c1ccc(-c2ccc3c4c(ccc3c2)OC(CNC(=O)C(C)N2CCOCC2)C4)s1 (stereo unspecified) | x | -0.9% | x | x
Cc1cccc(-c2cccc(C(=O)N3CCc4c(cnc(C)c4CNC(=O)c4cncs4)C3)c2)c1 | x | 9.6% | x | x
COc1ccccc1C1CN(CCNC(=O)c2ccc3c(c2)OCCO3)Cc2ccccc2O1 (stereo unspecified) | x | 0.5% | x | x
O=c1[nH]c2cc(Br)cnc2nc1/C=C(\O)c1ccc(F)cc1 | u | x | 10µM* | -9.0%
Cc1ccc(-c2cn3nc(-c4ccccc4)c(-c4ccccc4)nc3n2)cc1 | 0.1% | -0.6% | 4.47µM* | -18.1%
CCN1CC=C2C(C#N)=C(N)C(C#N)(C#N)C(CCc3ccccc3)C2C1 (stereo unspecified) | -1.6% | 10µM* | u | u
Cc1c(C(=O)NCCc2cccnc2)cnn1-c1ncc2c(n1)-c1ccccc1CC2 | x | 0.8% | x | x
C(=C\c1ccnc2ccccc12)/c1ccc(N2CCNCC2)cc1 | x | x | x | -3.5%
O=[N+]([O-])c1cc([N+](=O)[O-])c2oc(-c3ccccc3)c(Br)c2c1O | x | 35.5µM* | -14.6% | -27.6%
Cc1c(C(=O)Nc2nonc2-c2ccc(F)cc2)oc2ccc(F)cc12 | x | 28.2µM* | -22.8% | -8.4%
